Experiments:
Test in all cases: PBM binding z-score (relative to random genomic background probes); higher = stronger binding; sequences stand for … in GC…GCGATTGACAGCGTAGAATGAAGG
[1] = test system: RARb homodimer (NR concentration 270 nM)
Procedure, shortened: (§1)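 Ligand-free nuclear receptor dimers were bound for 1 h to custom Agilent 4×180K protein-binding microarrays. Detection used antibodies against each partner (one per run). Binding z-scores rest on regression-normalized fluorescence, with random background probes as the reference.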

[2] = test system: RARg:RXRa (NR concentration 270 nM, RXRa partner concentration 90 nM)
Procedure, shortened: as §1

[3] = test system: RARg homodimer (NR concentration 270 nM)
Procedure, shortened: as §1

[4] = test system: RXRa DBDmut IVT, anti-RXR (DBD mutation: RXRa K156A/R161A, NR concentration 90 nM)
Procedure, shortened: as §1

[5] = test system: RXRa homodimer (NR concentration 180 nM)
Procedure, shortened: as §1

[6] = test system: THRa:RXRa (NR concentration 90 nM, RXRa partner concentration 90 nM)
Procedure, shortened: as §1

[7] = test system: THRa homodimer (NR concentration 90 nM)
Procedure, shortened: as §1

[8] = test system: VDR homodimer (NR concentration 270 nM)
Procedure, shortened: as §1

| Sequence | PBM binding z-score [1] | PBM binding z-score [2] | PBM binding z-score [3] | PBM binding z-score [4] | PBM binding z-score [5] | PBM binding z-score [6] | PBM binding z-score [7] | PBM binding z-score [8] |
| --- | --- | --- | --- | --- | --- | --- | --- | --- |
| AATACAGGATCACTAGGCCAGAGTAGGTACGAAT | 0.388 | 0.343 | 0.495 | -0.317 | 0.367 | -0.0476 | -0.262 | 0.0243 |
| TCTGCTAGGTCAACGATGGTCAGCGAATCTGCTA | 3.42 | 4.03 | 4.75 | 0.927 | 2.57 | 3.15 | 0.707 | -0.22 |
| ATATGGAGGTTAAGGGTCATTCAGGTTGGTTCGC | 4.46 | 5.75 | 4.13 | 2.5 | 7.76 | 3.96 | 2.38 | 5.63 |
| TCGCGTAGGTTACGGGGGCATTCAGGGATGAAGA | 2.37 | 3.63 | 2.87 | 1.99 | 3.08 | 3.93 | 1.5 | 2.44 |
| ATATCTAGGTAAAAGTTCAGTGAATCCCGAGGAT | 2.58 | 2.11 | 2.05 | 0.832 | 1.62 | 1.38 | 0.52 | 2.01 |
| TCGAGTAGGTTACGGGGGCAATCAGGGATGAAGA | 2.12 | 3.25 | 2.36 | 1.52 | 2.73 | 3.4 | 0.675 | 2.03 |
| ATATCTAGGTTAGGGTCATTCAGAAAGTAGGGAA | 3.56 | 4.06 | 3.32 | 2.56 | 4.98 | 4.14 | 3.56 | 4.16 |
| ATATGTAGGGTAGGGTCATTCAGAAAGTAGGGAA | 3.53 | 3.55 | 2.77 | 2.93 | 4.34 | 4.11 | 3.7 | 4.73 |
| ACTCGGAGGACAGAGGTCAGAGCTACGCCAGTGA | 3.82 | 4.6 | 4.17 | 0.707 | 4.17 | 3.03 | 0.579 | 1.19 |
| CAAACTAGGTCAAAGGTCAAAATCGAGCCAACCA | 5.03 | 8.72 | 7.08 | 3.07 | 10.1 | 4.95 | 1.51 | 2.94 |
| CAAACTAGGCCAAGGTCAAAGTCGGTTTGTGCCA | 3.85 | 4.2 | 4.17 | 2.06 | 3.91 | 3.77 | 2.36 | 3.23 |
| CGAACTAGGTCAGAACAGGACATTGAAGGATGAT | 2.12 | 2.57 | 3.4 | 0.96 | 1.41 | 3.72 | 0.36 | 0.369 |
| CCTGCTAGGACAATGGTCAGCTAAAGCAGCTCGC | -0.0607 | -0.421 | -0.262 | 0.179 | -0.865 | 0.0505 | -0.399 | -0.794 |
| ATCGAAAGGTCGAAGGTGACTATACCCACCCGAA | 2.48 | 4.16 | 3.63 | 1.17 | 4.99 | 2.33 | 0.209 | 0.592 |
| ATCGAAAGGGCGTGAGGTGAGTATACAGAAAGGC | 1.44 | 1.47 | 1.36 | -0.0845 | 1.17 | 2.12 | 1.08 | 0.15 |
| CCGGGTAGGTTACGAGGGGGCATTCAGTGCGAAT | 2.2 | 3.26 | 2.22 | 0.966 | 2.35 | 3.94 | 0.875 | 2.55 |
| CCGAGTAGGTTACGAGGGGGCATTCACTGCGAAT | 2.02 | 3.01 | 2.43 | 1.06 | 1.98 | 3.81 | 0.568 | 2.51 |
| CGAACTAGGTTACCAGGACAGTGAAGAGGTTGGA | 1.01 | 0.707 | 1.05 | 0.48 | 0.367 | 1.62 | 0.878 | 0.0565 |
| CCGACTGGGGCAAAGGTTACCACACTCAGTACGA | 2.37 | 3.51 | 1.67 | -0.032 | 3.69 | 1.87 | 0.0247 | 0.177 |

| Sequence | PBM binding z-score [1] | PBM binding z-score [2] | PBM binding z-score [3] | PBM binding z-score [4] | PBM binding z-score [5] | PBM binding z-score [6] | PBM binding z-score [7] | PBM binding z-score [8] |
| --- | --- | --- | --- | --- | --- | --- | --- | --- |
| CGAACAAGGTCAAAGGACAGTGAAAGGCGACGTA | 3.95 | 5.92 | 5.92 | 3.59 | 5.76 | 3.57 | 1.54 | 2.26 |
| CCTTACGGGTCAGGAGGTTATAGCACGACGAGCG | 3.15 | 4.9 | 4.22 | -0.195 | 4.96 | 2.37 | 0.0139 | 0.418 |
| CCGCGTAGGTTACGAGGGGGCATTCAGTGCGAAT | 2.04 | 3.34 | 2.15 | 1.51 | 2.28 | 3.95 | 0.24 | 2.58 |
| CCTACTGGGCCATTGAGAGGTCATTGATCATATG | 3.78 | 4 | 2.63 | 0.642 | 3.13 | 3.06 | 1.26 | 3.78 |
| CAAACTAGGTCAAAGGTCAAGGTCGAGCCAACCA | 5.8 | 8.92 | 7.7 | 3.18 | 9.96 | 4.92 | 2.98 | 3.42 |
| TCGAGTAGGTTACGGGGGCATTCATGGATGAAGA | 2.23 | 3.37 | 2.71 | 1.74 | 2.93 | 2.63 | 1.13 | 3.57 |
| CGTCCAAGGTAAGAGAGGTCAGTGAATGCCGAGT | 3.65 | 2.87 | 3.04 | 0.742 | 2.46 | 2.91 | 1.13 | 1.93 |
| TTTAGTTGGTCAAAGGTCACACACTCGAAATGCG | 5.1 | 7.25 | 6.17 | 1.17 | 8.07 | 4.04 | 2.03 | 2.6 |
| CCTACTGGGCGAAGGTCATTGATCAGTCAAAGCA | 3.08 | 3.7 | 2.52 | 0.409 | 2.97 | 2.2 | -0.298 | 1.33 |
| CGAACTAGGTCACCAGGAAAGTGAAGAGGTTGGA | 3.18 | 4.45 | 5.45 | 1.53 | 3.53 | 2.91 | 1.04 | 0.43 |
| CCGAGTAAGTTACGAGGGGGCATTCAGTGCGAAT | 1.29 | 1.47 | 0.902 | 1.57 | 1.31 | 2.32 | 0.139 | 2.59 |
| TCTCGGAGGACACGAAAGGTCTGAGCTCGACATC | 1.21 | 0.667 | 1.47 | 0.831 | 0.137 | 1.53 | 0.392 | -0.266 |
| TAGCCTAGGTCATTGGACCAGTATAGTACGCATC | 2.73 | 3.97 | 4.37 | 1.43 | 3.1 | 2.85 | 0.854 | 1.54 |
| CCTAGCAGACCAATCTGGGTCACTCAAGGCTTGA | 1.75 | 0.672 | 0.527 | 0.174 | 0.711 | 2.64 | 0.374 | 0.0917 |
| CGAACTAGGTCAAAGGACAGTGTAAGGCGACGTA | 3.11 | 4.01 | 4.55 | 1.32 | 3.01 | 2.9 | 0.826 | 0.391 |
| CGTCAAAGTTCAAGGTAAAGTAACAGAAAGCAGC | 3.36 | 5.19 | 6.06 | 4.04 | 4.17 | 2.5 | 0.503 | 2.89 |
| ATATGTAGGTTATGGTCATTCAGAAAGTAGGGAA | 1.22 | 1.16 | 1.22 | 0.958 | 1.32 | 1.05 | 0.5 | 0.656 |
| ATATGTAGGTTACATCCGGGTCTTTCAGGCTATG | 1.01 | 1.09 | 1.02 | 0.936 | 0.924 | 1.62 | 0.947 | 0.214 |
| CAGAGTAGGTTACGAGGGGGCATTCAGTGCGAAT | 2.26 | 3.13 | 2.84 | 1.78 | 2.2 | 3.68 | 1.15 | 4.2 |

| Sequence | PBM binding z-score [1] | PBM binding z-score [2] | PBM binding z-score [3] | PBM binding z-score [4] | PBM binding z-score [5] | PBM binding z-score [6] | PBM binding z-score [7] | PBM binding z-score [8] |
| --- | --- | --- | --- | --- | --- | --- | --- | --- |
| CGTCAAAGCTCAACTAAGGTAACGTAAAGCACGC | 0.161 | 0.118 | 0.236 | 0.155 | -0.0326 | 3.64 | 1.57 | -0.205 |
| CTATGTAGGTTCAGGGGGTCATTCAGTTTGAAAG | 3.91 | 5.72 | 3.84 | 3.68 | 7.14 | 3.7 | 2.11 | 6.83 |
| CCGAGTAGGTTATGAGGGGGCATTCAGTGCGAAT | 2.32 | 2.98 | 2.83 | 1.66 | 1.95 | 3.88 | 1.86 | 3.74 |
| CGTCCAAGGTCCATGCTAGGTCAGTGAAAGCATT | 2.62 | 1.41 | 1.22 | 1.41 | 0.238 | 2.73 | 0.766 | 1.07 |
| TCGAGTAGGTTACGGGGGCATACAGGGATGAAGA | 2.05 | 3.68 | 2.84 | 1.44 | 3.07 | 3.53 | 1.18 | 2.83 |
| TCGAGTCGGTTACGGGGGCATTCAGGGATGAAGA | 1.57 | 2.4 | 1.77 | 1.16 | 1.5 | 3.45 | 0.955 | 2.23 |
| CTATGTAGGTTAAGGGGGTCATTCAGTTTGAAAG | 3.93 | 5.34 | 4 | 2.56 | 6.26 | 3.95 | 2.19 | 4.98 |
| CCGAGTAGGTTACGAAGGGGCATTCAGTGCGAAT | 1.42 | 1.22 | 1.2 | 0.309 | 0.781 | 2.26 | -0.808 | 1.23 |
| ATATGCAGGTTAGGGTCATTCAGAAAGTAGGGAA | 3.2 | 4 | 3.17 | 2.15 | 5.23 | 3.89 | 2.86 | 3.64 |
| TCGAGTAGGTTACGGGGGCGTTCAGGGATGAAGA | 1.66 | 2.9 | 1.99 | 1.4 | 2.05 | 3.24 | 1.34 | 3.52 |
| ATAGAAAGGTCGAAGGTGAGTATACCCACCCGAA | 2.36 | 4.23 | 3.8 | 0.55 | 4.9 | 2 | 0.0452 | 0.757 |
| ATCGAAAGGTCGTGAGGTGACTATACAGAAAGGC | 3.07 | 4.7 | 3.57 | 1.29 | 5.22 | 3.87 | 1.85 | 0.91 |
| CCGACTGGGCCATTCAGAGGTCATTGATCATATG | 3.91 | 4.49 | 3.13 | 1.43 | 3.85 | 3.01 | 1.22 | 3.2 |
| CGAACTAGGTCACCACGACAGTGAAGAGGTTGGA | 3.15 | 4.59 | 5.39 | 1.66 | 3.31 | 3.02 | 1.16 | 0.592 |
| CGTCCAACGTCAAGGTCAGTGAAAGAGACTCGAA | 3.13 | 2.61 | 3.16 | 0.737 | 1.9 | 2.57 | 1.67 | 0.844 |
| CCGAGTTGGTTACGAGGGGGCATTCAGTGCGAAT | 1.81 | 1.91 | 1.44 | 2.58 | 1.02 | 2.46 | 0.911 | 4.2 |
| TAGCCTAGGTCACGGGCCAGTATACCACGCGAAC | 3.83 | 5.12 | 5.43 | 0.27 | 4.73 | 3.83 | 1.84 | 0.425 |
| CCGAGCAGGTTACGAGGGGGCATTCAGTGCGAAT | 2.17 | 3.02 | 2.4 | 1.56 | 2.21 | 3.81 | 0.885 | 3.5 |
